IDE exosite FP: exo-site inhibitors of human IDE, primary screen, biochemical, fluorescence anisotropy, probe displacement; 17,000 tested, 6.3% active; Insulin-degrading enzyme (Homo sapiens), P14735; purified IDE, FL-6b probe fluorescence polarization; active compounds read low; z-score at 20 µM;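 active = z-score of -3 or lower, meaning strong loss of probe binding signal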;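 also: His-tagged human IDE residues 42-1019 made in E. coli with 30 nM FL-6b probe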
Of the large screens only hits and unclear results are named; the others gave an inactive call. Many of the other results were omitted from the sample, so hits are more common in it than they were.

CCS(=O)(=O)N1CC(=O)N2[C@H](CO)[C@@H](c3ccc(C#CC4CC4)cc3)[C@@H]2C1	none
COc1cccc(-c2ccc([C@H]3[C@H]4CN(C(=O)C5CCC5)CC(=O)N4[C@H]3CO)cc2)c1	IDE exosite FP -5.7
COCC#Cc1ccc([C@H]2[C@@H](CO)N3CCCCN(S(=O)(=O)c4ccccc4C)C[C@@H]23)cc1	none
CCN1CC(=O)N2[C@H](C1)[C@H](c1ccc(Br)cc1)[C@@H]2CO	none
CN(C)CC(=O)N1CCCCN2[C@@H](CO)[C@H](c3ccc(/C=C/c4ccccc4)cc3)[C@@H]2C1	IDE exosite FP -6.5
COc1ccccc1C(=O)N1C[C@@H]2[C@H](c3ccccc31)[C@H](CO)N2C(=O)Cc1ccccc1	none
O=C(c1cccc(F)c1)N1CC(=O)N2[C@H](CO)[C@@H](c3ccc(-c4ccccc4)cc3)[C@@H]2C1	none
COc1ccccc1-c1ccccc1[C@@H]1[C@@H](C#N)N(C(=O)CN(C)C)[C@@H]1CO	none
CCN(C[C@H]1N[C@H](CO)[C@@H]1c1ccc(-c2cccc(F)c2)cc1)C(=O)COC	none
O=C(c1ccccc1)N1CC(=O)N2[C@@H](CO)[C@H](c3ccc(C4=CCCC4)cc3)[C@@H]2C1	none
Cc1ccccc1-c1ccc([C@@H]2[C@H]3CN(S(=O)(=O)c4cn(C)cn4)CCCCN3[C@H]2CO)cc1	IDE exosite FP -19
CCCC#Cc1ccc([C@H]2[C@@H](CO)N3C(=O)CN(C(=O)Nc4ccc(F)cc4)C[C@H]23)cc1	none
O=C(Nc1cccc(F)c1)N1CCCCN2[C@H](C1)[C@@H](c1ccc(-c3ccccc3F)cc1)[C@@H]2CO	none
Cc1ccccc1-c1ccc([C@H]2[C@@H](CO)N3CCCCN(S(=O)(=O)Cc4ccccc4)C[C@@H]23)cc1	none
COc1cccc(CNC(=O)C[C@@H]2CC[C@H]3[C@@H](COc4ccc(NS(=O)(=O)c5ccccc5F)cc4C(=O)N3C)O2)c1	none
N#Cc1ccc(-c2ccc(C3[C@@H]4CN(C(=O)c5ccccn5)C[C@H]3N4)cc2)cc1 (stereo not given in full)	none
CC(C)CC#Cc1ccc([C@@H]2[C@@H](CO)N3C(=O)CN(C(=O)CN4CCOCC4)C[C@@H]23)cc1	none
COc1cccc(C#Cc2ccc([C@@H]3[C@H]4CN(C(=O)Cc5cccnc5)CC(=O)N4[C@H]3CO)cc2)c1	IDE exosite FP -5
COc1cccc(-c2ccc([C@H]3[C@H](CO)N4C(=O)CN(C(=O)NC(C)C)C[C@@H]34)cc2)c1	IDE exosite FP -6.9
COc1cccc(-c2ccc([C@H]3[C@H](CO)N4C(=O)CN(C(=O)C5CCC5)C[C@@H]34)cc2)c1	IDE exosite FP -6.8
CC(=O)N1CCCCN2[C@H](CO)[C@@H](c3ccc(-c4ccncc4)cc3)[C@@H]2C1	none
C[C@@H]1CN([C@H](C)CO)C(=O)c2ccccc2-c2ccccc2CO[C@@H]1CN(C)C(=O)CCC(F)(F)F	none
Cc1ccccc1S(=O)(=O)N1CC(=O)N2[C@H](C1)[C@H](c1ccc(C#CCN(C)C)cc1)[C@@H]2CO	none
Cc1ccc(CN2CC(=O)N3[C@@H](CO)[C@@H](c4ccc(Br)cc4)[C@@H]3C2)cc1	none
O=C(C[C@H]1CC[C@@H]2[C@H](COC[C@@H](O)CN2C(=O)Nc2ccc(F)cc2)O1)NC1CCC1	none
COc1ccc(-c2ccc([C@H]3[C@H](CO)N4C(=O)CN(C(=O)NC(C)C)C[C@@H]34)cc2)cc1	IDE exosite FP -3.8
CC(C)CC#Cc1ccc([C@@H]2[C@H](CO)N3C(=O)CN(C(=O)NC(C)C)C[C@@H]23)cc1	none
COc1ccccc1C#Cc1ccc([C@@H]2[C@@H](CO)N3CCCCN(S(C)(=O)=O)C[C@H]23)cc1	IDE exosite FP -5.6
CC(C)C#Cc1ccc([C@@H]2[C@@H](CO)N3C(=O)CN(C(=O)Cc4cccnc4)C[C@H]23)cc1	none
CCS(=O)(=O)N1CCCCN2[C@@H](CO)[C@H](c3ccc(C#CC(C)(C)O)cc3)[C@@H]2C1	none
O=C(Nc1cc(F)ccc1F)N1CC(=O)N2[C@H](CO)[C@@H](c3ccc(-c4ccccc4)cc3)[C@@H]2C1	none
O=C(c1ccccc1F)N1C[C@@H]2[C@H](c3ccccc31)[C@@H](CO)N2Cc1ccc2c(c1)OCO2	none
O=C(CN1CCOCC1)NC[C@@H]1N[C@@H](CO)[C@H]1c1ccc(-c2ccccc2)cc1	none
COCC#Cc1ccc([C@H]2[C@H]3CN(C(=O)C4CCC4)CC(=O)N3[C@H]2CO)cc1	none
O=C(C1CCCC1)N1CC(=O)N2[C@H](CO)[C@H](c3ccc(C#CC4CCCC4)cc3)[C@@H]2C1	none
CCS(=O)(=O)N1CCCCN2[C@@H](CO)[C@@H](c3ccc(-c4ccccc4F)cc3)[C@@H]2C1	IDE exosite FP -6.5
Fc1cccc(-c2ccc(C3[C@@H]4CN(Cc5cccnc5)C[C@H]3N4)cc2)c1 (stereo not given in full)	none
C[C@@H](O)C#Cc1ccc([C@@H]2[C@H]3CN(C(=O)c4ccc(F)cc4)CCCCN3[C@H]2CO)cc1	none
O=S(=O)(Cc1ccccc1)N1CCCCN2[C@@H](CO)[C@@H](c3ccc(C#Cc4ccccc4)cc3)[C@@H]2C1	none
CCC(=O)NC[C@H]1[C@@H](c2ccc(C3=CCCC3)cc2)[C@@H](CO)N1C(=O)CC	none
C[C@@H]1CCCCO[C@@H](CN(C)C(=O)NC2CCCCC2)[C@H](C)CN([C@H](C)CO)C(=O)c2cc(N(C)C)ccc2O1	none
COc1ccccc1-c1ccc([C@H]2[C@H](C#N)N(C(=O)CN(C)C)[C@H]2CO)cc1	IDE exosite FP -14.1
O=S(=O)(c1ccccc1)N1CCCCN2[C@H](CO)[C@H](c3ccc(-c4cncnc4)cc3)[C@H]2C1	none
COc1cccc(NC(=O)Nc2ccc3c(c2)C(=O)N(C)C[C@H](OC)[C@@H](C)CN(CC2CC2)[C@H](C)CO3)c1	none
COc1cccc(C#Cc2ccc([C@H]3[C@H]4CN(C(=O)Cc5cccnc5)CC(=O)N4[C@H]3CO)cc2)c1	IDE exosite FP -4.1
N#C[C@H]1[C@@H](c2ccc(C3=CCCCC3)cc2)[C@@H](CO)N1S(=O)(=O)c1cccc(F)c1	none
COc1ccc(-c2ccc([C@H]3[C@@H](CO)N4C(=O)CN(C(=O)NC(C)C)C[C@H]34)cc2)cc1	none
COC(=O)C[C@@H]1CC[C@@H]2[C@@H](COc3ccc(NS(=O)(=O)c4ccc(C)cc4)cc3C(=O)N2C)O1	none
C[C@@H]1CCCCO[C@H](CN(C)Cc2ccncc2)[C@H](C)CN([C@H](C)CO)C(=O)c2cc(NS(=O)(=O)c3ccc(Cl)cc3)ccc2O1	none
O=C(C1CCOCC1)N1CC(=O)N2[C@H](C1)[C@@H](c1ccc(-c3ccccc3F)cc1)[C@@H]2CO	IDE exosite FP -9
O=C(C1CCCCC1)N1CC(=O)N2[C@H](CO)[C@@H](c3ccc(-c4ccccc4F)cc3)[C@H]2C1	none
CN(C)C(=O)c1cccc(-c2ccc([C@@H]3[C@@H](C#N)N(C(=O)C4CC4)[C@@H]3CO)cc2)c1	IDE exosite FP -3.6
COc1ccc(-c2ccc([C@@H]3[C@@H](CO)N4C(=O)CN(C(=O)C5CCC5)C[C@@H]34)cc2)cc1	none
CCCC#Cc1ccc([C@@H]2[C@@H](CO)N3C(=O)CN(C(=O)Cc4cccnc4)C[C@@H]23)cc1	none
O=C(C[C@@H]1C[C@@H]2c3cc(NC(=O)C4CCOCC4)ccc3O[C@@H]2[C@H](CO)O1)NCCN1CCCCC1	none
N#C[C@@H]1N[C@@H](CO)[C@H]1c1ccc(C#Cc2ccc(F)cc2)cc1	none
CS(=O)(=O)N1CC(=O)N2[C@H](CO)[C@H](c3ccc(Br)cc3)[C@@H]2C1	none
CCN(C[C@H]1N[C@H](CO)[C@H]1c1ccc(C2=CCCC2)cc1)C(=O)c1ccncc1	none

Bioassay records: PubChem BioAssay, Broad Institute
